aSyn UTR act = Activators working through SNCA 5'UTR binding (MLPCN); 300,000 compounds, 7.1% hits; AID 1814; alpha-synuclein 5'UTR reporter, activators screen; activity score, % (tested at 7.5 µM), hits read low; in the data active means activity score below about -60%
A number is an active result; . = inactive. These entries were drawn from the full list.

SMILES	aSyn UTR act
O=c1c2cc(-c3ccccc3)sc2ncn1-n1cccc1	-254.8
CC(=O)NC(c1ccc(C(C)C)cc1)c1ccc2cccnc2c1O (stereo unspecified)	.
C/C(=C\C(=O)c1ccccc1)Nc1ccc(N2CCOCC2)cc1	-63.1
Cc1nc2ccc(NC(=O)N(C)c3ccccc3)cc2s1	-119
O=C(Nc1cccc([N+](=O)[O-])c1)Nc1cccs1	-110
Cc1cc(Cl)ccc1OCCCC(=O)N1CCCCC1	-100.5
CCOC(=O)c1ccc(NC(=O)c2nc(S(=O)(=O)Cc3ccccc3)ncc2Cl)cc1	.
O=C(Nc1ccc(OCC(F)(F)C(F)F)c(C(F)(F)F)c1)c1ccccc1	-101
COc1cc2c(cc1OC)C(c1ccccc1)N(C(=O)c1cccc(S(C)(=O)=O)c1)CC2 (stereo unspecified)	-67
O=C1C2C(C(=O)N1/N=C/c1cccc([N+](=O)[O-])c1)C1C=CC2C12CC2 (stereo unspecified)	-153.0
O=c1cc(-c2cccc(Br)c2)oc2cccc(O)c12	-141
O=C(Nc1ccc(N2CCCCC2)cc1)c1ccccn1	.
Fc1ccc(-c2nnc(NC3=NCCCCC3)o2)cc1	.
COC(=O)C1=C(O)/C(=C\c2cc(C)n(-c3ccccc3C)c2C)N=C1C	-82
O=C(CSc1nnc(-c2ccc(F)cc2)o1)N1CCCC1	-114
NS(=O)(=O)c1ccc(NC(=O)Nc2ccc3c(c2)OCO3)cc1	-118
O=C(N/N=C/c1cccc(F)c1)c1cc(-c2ccco2)nc2ccccc12	-120
O=C(Nc1cccc(-c2cnc3ccccc3n2)c1)c1cccc(NC(=O)c2ccco2)c1	-95
Cc1[nH]c2ccccc2c1/C=N/Nc1nc2ccccc2[nH]1	-228.4
CC1Oc2ccccc2N(CC(=O)NCc2ccc3c(c2)OCO3)C1=O (stereo unspecified)	-106
O=C1C(Cl)=C(Nc2ccccc2O)C(=O)N1CCc1ccccc1	-87.3
C/C(=N\NC(=O)c1c[nH]c2ccccc12)c1ccc2c(c1)OCO2	-98.5
CCN1C(=O)/C(=C/N2CCc3ccccc32)SC1=S	-190
CC1(C)CCC(=O)N2CC[C@H]3C[C@H](OC(=O)Nc4ccccc4)C[C@@H]1[C@H]32	-116
Cc1c([N+](=O)[O-])c(C(=O)Nc2ccc3c(c2)OCCO3)nn1C	-140.2
SMILES	aSyn UTR act
Clc1ccc(OCCCN2CCCCC2)c(Br)c1	-88
O=C(c1cnc2nc3ccccc3n2c1)c1cc(F)ccc1O	-77.5
Cc1[nH]c2ccccc2c(=O)c1C(=O)/C=C/c1ccccc1	-280.5
CCCOC(=O)c1ccc(NC(=O)c2ccoc2C)cc1	-154
CC1CCN(c2ccc(NC(=S)NC(=O)c3ccco3)cc2)CC1	-132
CC(C)c1ccc(NC(=O)N2CCOCC2)cc1	-107.4
CCC(CC)NC(=O)c1cc2c(C)nn(Cc3ccccc3Cl)c2s1	.
Cc1ccc2c(c1)cc1c(=O)[nH]ncn12	-67.1
COc1ccc(/C=C/C(=O)Nc2cc(C)on2)cc1	-216

Screening data deposited in PubChem by Broad Institute.
